Data on eight compounds can be found in PubChem BioAssay (EPA / NIEHS).

Several values for one entry are separate records, joined by “and”; a condition that tells them apart may be missing. Identical values can stand only once. Records with an inconclusive call do not appear. More than one record can exist for a structure, and the calls need not agree. Activity calls are given as the source filed them. Rule for the calls, unless noted: active = hit-call score of the fitted dose curve at least 0.9, where 1 is the maximum; inactive = score below 0.9.

A short description of experiment [1]: BSK_4H_Eotaxin3: BioMAP Diversity Plus: 4H Assay for Eotaxin 3 Biomarker Activity (AID 2283000).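 For outcome: CCL26 protein level quantified by ELISA in parallel with SRB cytotoxicity check.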 The note with it: primary human endothelial cells (HUVEC); actives raise or lower the signal. Summed up:
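Endothelial primary cells (human umbilical vein) exposed to compound for 24 h. ELISA detection of Eotaxin-3.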

Read-out in experiment [2]: Intercellular Adhesion Molecule 1 (ICAM1), ICAM1 (gene 3383)
Briefly: BSK_3C_ICAM1: BioMAP Diversity Plus: 3C Assay for Intercellular Adhesion Molecule 1 (ICAM1) Biomarker Activity (AID 2283003). The note with it: primary human endothelial cells (HUVEC); actives raise or lower the signal. Summed up: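 ICAM-1 levels measured by ELISA after HUVEC cultures in the 3C system had been dosed for 24 h. Gain or loss of signal relative to DMSO was fitted in both directions.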

Read-out in experiment [3]: Monokine induced gamma interferon (MIG), CXCL9 (gene 4283)
Briefly: BSK_3C_MIG: BioMAP Diversity Plus: 3C Assay for Monokine induced gamma interferon (MIG) Biomarker Activity (AID 2283021).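 For AC50: MIG protein level measured by immunoassay in the treated endothelial cultures.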 The note with it: primary human endothelial cells (HUVEC); actives raise or lower the signal. Summed up:
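Read-out is ELISA detection of MIG on human umbilical vein endothelial cells, taken 24 h after dosing. Gain or loss of signal was scored relative to DMSO controls using bidirectional curve fitting.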

Read-out in experiment [4]: Urokinase-type plasminogen activator receptor (uPAR), PLAUR (gene 5329)
As to the kind of experiment: BSK_4H_uPAR: BioMAP Diversity Plus: 4H Assay for Urokinase-type plasminogen activator receptor (uPAR) Biomarker Activity (AID 2283030). The note with it: primary human endothelial cells (HUVEC); actives raise or lower the signal. Summed up: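 Chemicals are dosed onto human vascular endothelial primary cells (umbilical vein). After 24 h, uPAR is read by ELISA. Gain or loss of signal is fitted relative to DMSO.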

Read-out in experiment [5]: Monokine induced gamma interferon (MIG), CXCL9 (gene 4283)
As to the kind of experiment: BSK_BE3C_MIG: BioMAP Diversity Plus: BE3C Assay for Monokine induced gamma interferon (MIG) Biomarker Activity (AID 2283035).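 Note: MIG protein measured by ELISA in BE3C cultures after 24 h of dosing.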 The note with it: primary human bronchial epithelial cells; actives raise or lower the signal. Summed up:
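Primary human bronchial epithelial cells treated for 24 h; MIG levels measured by ELISA, fitted bidirectionally versus DMSO. Parallel SRB total-protein staining assessed cytotoxicity.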

Read-out in experiment [6]: urokinase plasminogen activator (uPA), PLAU (gene 5328)
As to the kind of experiment: BSK_BE3C_uPA: BioMAP Diversity Plus: BE3C Assay for urokinase plasminogen activator (uPA) Biomarker Activity (AID 2283038).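 Note: uPA protein level quantified by ELISA in cell cultures; uPA read one day after compound addition.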 The note with it: primary human bronchial epithelial cells; actives raise or lower the signal. Summed up:
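Measured by ELISA: uPA from human primary bronchial epithelial cells 24 h after chemical treatment. Values derive from bidirectional curve fitting with DMSO serving as negative control. Total protein by SRB staining in parallel wells flagged overt cytotoxicity.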

A short description of experiment [7]: TOX21_p53_BLA_p3_viability: Viability Assessment in the Tox21 HCT-116 p53 Agonism Beta-lactamase Assay, Phase 3 (AID 2283593; active = hit-call score of the fitted dose curve at least 0.9, where 1 is the maximum;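 note: cells exposed to compound for 16 h before reading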). In short, it runs like this: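 HCT116 cells, 4000/well, dosed 5 h after plating by pin transfer (217-fold dilution from DMSO stock) and incubated 16 h at 37C, 5% CO2. Viability read as ATP luminescence with CellTiter-Glo after 30 min at room temperature.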

Experiment [8] is described as follows: TOX21_p53_BLA_p4_viability: Viability Assessment in the Tox21 HCT-116 p53 Agonism Beta-lactamase Assay, Phase 4 (AID 2283597; active = hit-call score of the fitted dose curve at least 0.9, where 1 is the maximum;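 note: hits lower the luminescence signal meaning cytotoxicity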). In short, it runs like this:
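Compound exposure of HCT116 cells lasts 16 h at 37C, 5% CO2, with DMSO stocks diluted 217-fold. Cellular ATP is then quantified by CellTiter-Glo luminescence after 30 min at room temperature.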

Experiment [9] is described as follows: TOX21_p53_BLA_p5_viability: Viability Assessment in the Tox21 HCT-116 p53 Agonism Beta-lactamase Assay, Phase 5 (AID 2283600; active = hit-call score of the fitted dose curve at least 0.9, where 1 is the maximum). In short, it runs like this:
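Counter-readout for cytotoxicity: ATP-dependent luminescence from CellTiter-Glo, read in the beta-lactamase wells after 30 min at RT, following a 16 h compound exposure at 37C.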

Experiment [10] in a line: ACEA_ER_AUC_viability: ACEA Biosciences xCELLigence Real-Time Cell Analysis on Estrogen Receptor Agonism for Viability (AID 2283782; active = hit-call score of the fitted dose curve at least 0.9, where 1 is the maximum;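 note: continuous compound exposure with impedance area under curve over 80 h; hit means loss of impedance signal meaning reduced cell growth or viability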). In short, it runs like this:
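T47D cells preconditioned in phenol red-free RPMI with charcoal-stripped FBS, then dosed with 8-point 1:4 series from 100 uM (up to 0.5% DMSO). Impedance monitored up to ~80 h; area-under-curve loss versus DMSO taken as viability.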

Experiment [11] concerns the target Bile acid receptor (Homo sapiens) (UniProt Q96RI1). As to the kind of experiment: ATG_IR1_CIS: Attagene CIS-FACTORIAL HepG2 Assay for human Nuclear Receptor Subfamily 1 Group H Member 4 (NR1H4), IR1 submotif (AID 2282946). Conditions: IR1 reporter transcription, actives raise or lower the signal. Summed up: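 HepG2 cells transiently transfected with multiple cis-promoter-driven reporter units to measure endogenous transcription factor activity; 24 h exposure. Reporter mRNA read by RT-PCR, FAM labelling, HpaI digestion and capillary electrophoresis. Bidirectional fit versus DMSO.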

The target of experiment [12] is Glucocorticoid receptor (Homo sapiens) (UniProt P04150). Briefly: ATG_GR_TRANS: Attagene TRANS-FACTORIAL HepG2 Assay for human Glucocorticoid Receptor (GR) (AID 2282978; active = hit-call score of the fitted dose curve at least 0.9, where 1 is the maximum;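 note: activators score as hits since higher reporter transcript over DMSO is fitted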). Conditions: HepG2 Attagene TRANS GR reporter, mRNA transcription. Summed up:
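Reporter transcript levels, detected by fluorescence after RT-PCR and capillary electrophoresis, served as the endpoint. HepG2 cells bearing transfected GAL4-UAS reporters responsive to NR-GAL4 chimeras were incubated with compound 24 h; DMSO defined baseline.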

The target in experiment [13] is human Vitamin D Receptor (VDR), VDR (gene 7421) (UniProt P11473). As to the kind of experiment: ATG_VDR_TRANS: Attagene TRANS-FACTORIAL HepG2 Assay for human Vitamin D Receptor (VDR) (AID 2283022; active = hit-call score of the fitted dose curve at least 0.9, where 1 is the maximum). Summed up:
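Fluorescence of labelled reporter cDNA fragments, resolved by capillary electrophoresis, gives mRNA induction after 24 h treatment of HepG2 cells carrying transfected Gal4-fusion reporter units. Activity is fitted in the positive direction with DMSO as baseline.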

Experiment [14] in a line: ATG_XTT_Cytotoxicity: Cytotoxicity Assessment in the Attagene TRANS-FACTORIAL HepG2 Assay (AID 2283584; active = hit-call score of the fitted dose curve at least 0.9, where 1 is the maximum). Summed up: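 Transfect HepG2 with GAL4-UAS reporter units, dose compound, incubate 24 h, then measure viable cell number by XTT. Fit concentration response against DMSO baseline.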
Experiment [15] in a line: ATG_ERE_CIS: Attagene CIS-FACTORIAL HepG2 Assay for Estrogen Response Element (ERE) (AID 2282940). The note with it: HepG2 ERE cis-reporter, Attagene RNA transcript; actives raise or lower the signal. Summed up:
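HepG2 cells transiently transfected with multiplexed cis-element reporter units, measuring endogenous transcription factor activity; ERE reporter mRNA quantified after 24 h exposure by RT-PCR, fluorescent labelling, HpaI digestion and capillary electrophoresis. Bidirectional change versus DMSO.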

For experiment [16], the target named is human Peroxisome Proliferator-activated Receptor delta (PPARd), PPARD (gene 5467) (UniProt Q03181). Briefly: ATG_PPARd_TRANS: Attagene TRANS-FACTORIAL HepG2 Assay for human Peroxisome Proliferator-activated Receptor delta (PPARd) (AID 2283002; active = hit-call score of the fitted dose curve at least 0.9, where 1 is the maximum). Summed up:
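Fluorescence from capillary electrophoresis of labelled RT-PCR reporter fragments gives the signal; DMSO sets baseline. Cells: HepG2 transiently carrying GAL4-UAS reporter units plus chimeric nuclear receptor-Gal4 proteins, exposed to chemicals for 24 h.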

Experiment [17] addresses Nuclear receptor subfamily 1 group I member 3 (Homo sapiens) (UniProt Q14994). Briefly: ATG_CAR_TRANS: Attagene TRANS-FACTORIAL HepG2 Assay for human Constitutive Androstane Receptor (CAR) (AID 2282969; active = hit-call score of the fitted dose curve at least 0.9, where 1 is the maximum;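 note: activators raise reporter mRNA above DMSO so AC50 marks induction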). The note with it: HepG2 Attagene TRANS-FACTORIAL CAR reporter. Summed up: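 HepG2 cells transiently transfected with GAL4-UAS reporter units; TRANS format reads activity of exogenous chimeric NR-Gal4 protein. After 24 h dosing, reporter mRNA quantified by RT-PCR, 6-FAM labelling and capillary electrophoresis; gain of signal fitted against DMSO.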

Experiment [18] deals with Nuclear receptor subfamily 1 group I member 2 (Homo sapiens) (UniProt O75469). As to the kind of experiment: ATG_PXR_TRANS: Attagene TRANS-FACTORIAL HepG2 Assay for human Pregnane X Receptor (PXR) (AID 2283008; active = hit-call score of the fitted dose curve at least 0.9, where 1 is the maximum). Summed up:
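Measures mRNA induction of a GAL4-UAS-driven reporter in human HepG2 cells transiently expressing PXR fused to Gal4, following 24 h treatment. DMSO served as negative control and baseline.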

Experiment [19] addresses Retinoic acid receptor RXR-alpha (Homo sapiens) (UniProt P19793). As to the kind of experiment: ATG_RXRa_TRANS: Attagene TRANS-FACTORIAL HepG2 Assay for human Retinoid X Receptor alpha (RXRa) (AID 2283012; active = hit-call score of the fitted dose curve at least 0.9, where 1 is the maximum). In short, it runs like this: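 Transient transfection of human HepG2 with multiple GAL4-UAS reporter constructs; 24 h compound exposure; total RNA isolated, reverse-transcribed, PCR-amplified, 6-FAM labelled, HpaI-cut, resolved by capillary electrophoresis. Positive-direction fit versus DMSO.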

For experiment [20], the target named is human RAR-related Orphan Receptor beta (RORb), RORB (gene 6096) (UniProt Q92753). As to the kind of experiment: ATG_RORb_TRANS: Attagene TRANS-FACTORIAL HepG2 Assay for human RAR-related Orphan Receptor beta (RORb) (AID 2283010; active = hit-call score of the fitted dose curve at least 0.9, where 1 is the maximum). Summed up:
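Readout is reporter-gene mRNA induction, detected as fluorescence after RT-PCR and capillary electrophoresis, fitted for gain of signal against DMSO controls. Transiently transfected HepG2 liver cells carrying GAL4-UAS reporter constructs were treated for 24 hours.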

Sequence of Bile acid receptor (Homo sapiens) (Q96RI1 whole entry, looked up): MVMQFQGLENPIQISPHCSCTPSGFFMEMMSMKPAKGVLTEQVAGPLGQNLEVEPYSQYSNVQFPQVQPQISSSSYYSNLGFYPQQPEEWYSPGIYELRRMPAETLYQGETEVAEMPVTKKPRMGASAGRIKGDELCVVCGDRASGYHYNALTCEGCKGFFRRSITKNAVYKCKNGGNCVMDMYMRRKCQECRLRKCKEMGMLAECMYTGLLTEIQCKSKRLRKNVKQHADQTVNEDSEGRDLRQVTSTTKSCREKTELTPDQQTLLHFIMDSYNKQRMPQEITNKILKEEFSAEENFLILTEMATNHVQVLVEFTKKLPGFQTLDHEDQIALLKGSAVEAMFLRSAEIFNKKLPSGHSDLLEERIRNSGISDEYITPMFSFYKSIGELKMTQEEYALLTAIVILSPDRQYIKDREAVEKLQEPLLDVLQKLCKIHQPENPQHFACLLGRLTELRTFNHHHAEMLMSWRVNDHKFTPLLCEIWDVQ
Sequence of Glucocorticoid receptor (Homo sapiens) (P04150 whole entry, looked up, the tested form may be a part): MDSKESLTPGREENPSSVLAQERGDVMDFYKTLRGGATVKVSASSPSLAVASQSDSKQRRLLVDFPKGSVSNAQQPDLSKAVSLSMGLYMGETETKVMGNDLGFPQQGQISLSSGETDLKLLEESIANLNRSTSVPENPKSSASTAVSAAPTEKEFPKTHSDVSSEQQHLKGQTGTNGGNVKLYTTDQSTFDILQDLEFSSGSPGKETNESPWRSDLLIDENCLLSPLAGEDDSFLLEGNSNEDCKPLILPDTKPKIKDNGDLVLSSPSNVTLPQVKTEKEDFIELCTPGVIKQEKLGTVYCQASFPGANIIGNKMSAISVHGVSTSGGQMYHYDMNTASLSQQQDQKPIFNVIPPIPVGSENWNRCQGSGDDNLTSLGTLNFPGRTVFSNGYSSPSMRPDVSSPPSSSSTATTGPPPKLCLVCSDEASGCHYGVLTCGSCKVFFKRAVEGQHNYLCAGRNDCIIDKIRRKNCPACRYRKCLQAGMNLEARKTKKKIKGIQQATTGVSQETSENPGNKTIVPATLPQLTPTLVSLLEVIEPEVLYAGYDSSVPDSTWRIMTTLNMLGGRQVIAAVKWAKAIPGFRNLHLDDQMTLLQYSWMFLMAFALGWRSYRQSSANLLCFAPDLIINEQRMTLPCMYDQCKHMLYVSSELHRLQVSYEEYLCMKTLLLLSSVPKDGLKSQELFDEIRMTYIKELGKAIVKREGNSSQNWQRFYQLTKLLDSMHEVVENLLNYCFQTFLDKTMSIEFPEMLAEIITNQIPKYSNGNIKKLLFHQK
Sequence of human Peroxisome Proliferator-activated Receptor delta (PPARd), PPARD (gene 5467) (Q03181 whole entry, looked up, the tested form may be a part): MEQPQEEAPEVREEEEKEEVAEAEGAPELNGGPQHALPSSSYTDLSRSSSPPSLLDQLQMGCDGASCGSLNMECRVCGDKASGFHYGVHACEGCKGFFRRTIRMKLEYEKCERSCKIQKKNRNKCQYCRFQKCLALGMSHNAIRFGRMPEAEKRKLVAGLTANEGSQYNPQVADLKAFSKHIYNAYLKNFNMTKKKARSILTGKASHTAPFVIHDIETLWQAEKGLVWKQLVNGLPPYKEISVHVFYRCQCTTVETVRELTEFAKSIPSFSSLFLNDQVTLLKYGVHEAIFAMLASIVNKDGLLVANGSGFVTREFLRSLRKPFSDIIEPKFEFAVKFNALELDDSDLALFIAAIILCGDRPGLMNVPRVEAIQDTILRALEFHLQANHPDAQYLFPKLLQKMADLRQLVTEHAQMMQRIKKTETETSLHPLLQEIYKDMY
Sequence of Nuclear receptor subfamily 1 group I member 2 (Homo sapiens) (O75469 whole entry, looked up, the tested form may be a part): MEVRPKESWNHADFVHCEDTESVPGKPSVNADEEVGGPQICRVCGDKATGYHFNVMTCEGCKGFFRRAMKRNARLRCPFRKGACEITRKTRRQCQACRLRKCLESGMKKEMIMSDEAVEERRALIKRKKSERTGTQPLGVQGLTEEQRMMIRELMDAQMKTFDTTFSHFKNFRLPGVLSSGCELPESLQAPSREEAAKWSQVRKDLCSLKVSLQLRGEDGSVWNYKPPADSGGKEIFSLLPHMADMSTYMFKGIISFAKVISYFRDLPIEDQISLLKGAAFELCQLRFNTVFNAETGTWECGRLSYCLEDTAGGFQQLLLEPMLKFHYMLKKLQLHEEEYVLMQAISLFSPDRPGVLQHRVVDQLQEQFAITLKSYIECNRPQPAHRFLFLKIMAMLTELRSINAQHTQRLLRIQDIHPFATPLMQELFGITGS
Sequence of Retinoic acid receptor RXR-alpha (Homo sapiens) (P19793 whole entry, looked up, the tested form may be a part): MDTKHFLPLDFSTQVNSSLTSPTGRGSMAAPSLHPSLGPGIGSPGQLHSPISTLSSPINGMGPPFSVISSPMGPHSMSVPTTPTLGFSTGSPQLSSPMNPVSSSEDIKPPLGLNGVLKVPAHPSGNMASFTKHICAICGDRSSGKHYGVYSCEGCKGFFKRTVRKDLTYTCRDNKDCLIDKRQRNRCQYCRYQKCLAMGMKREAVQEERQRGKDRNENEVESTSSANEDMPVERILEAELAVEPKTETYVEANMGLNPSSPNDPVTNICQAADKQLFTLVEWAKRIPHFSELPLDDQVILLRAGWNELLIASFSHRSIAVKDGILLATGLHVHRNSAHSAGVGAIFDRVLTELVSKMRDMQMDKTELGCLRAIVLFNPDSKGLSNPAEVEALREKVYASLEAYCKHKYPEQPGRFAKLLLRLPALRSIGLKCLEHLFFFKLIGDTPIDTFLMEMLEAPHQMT
Sequence of Nuclear receptor subfamily 1 group I member 3 (Homo sapiens) (Q14994 whole entry, looked up, the tested form may be a part): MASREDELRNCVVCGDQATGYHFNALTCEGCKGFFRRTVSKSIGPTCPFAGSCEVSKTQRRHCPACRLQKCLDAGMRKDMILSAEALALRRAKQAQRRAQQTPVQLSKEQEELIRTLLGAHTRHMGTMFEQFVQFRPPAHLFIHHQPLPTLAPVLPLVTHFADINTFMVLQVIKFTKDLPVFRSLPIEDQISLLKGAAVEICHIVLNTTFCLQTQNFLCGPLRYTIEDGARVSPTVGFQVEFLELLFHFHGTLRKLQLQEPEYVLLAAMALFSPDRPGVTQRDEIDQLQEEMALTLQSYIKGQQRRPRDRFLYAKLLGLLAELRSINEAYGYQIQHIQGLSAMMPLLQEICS
Sequence of human Vitamin D Receptor (VDR), VDR (gene 7421) (P11473 whole entry, looked up, the tested form may be a part): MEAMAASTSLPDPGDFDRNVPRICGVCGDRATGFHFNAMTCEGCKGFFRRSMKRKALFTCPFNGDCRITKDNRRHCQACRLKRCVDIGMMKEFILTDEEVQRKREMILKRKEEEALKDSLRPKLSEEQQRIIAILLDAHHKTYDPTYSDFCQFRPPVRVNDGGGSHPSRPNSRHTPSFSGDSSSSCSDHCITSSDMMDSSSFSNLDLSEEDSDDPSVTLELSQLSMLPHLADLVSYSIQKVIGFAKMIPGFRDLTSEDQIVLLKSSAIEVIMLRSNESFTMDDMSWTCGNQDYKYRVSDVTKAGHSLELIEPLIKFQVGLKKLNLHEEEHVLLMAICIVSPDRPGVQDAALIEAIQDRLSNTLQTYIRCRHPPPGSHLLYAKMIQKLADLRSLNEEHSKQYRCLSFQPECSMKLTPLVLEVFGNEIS
Sequence of human RAR-related Orphan Receptor beta (RORb), RORB (gene 6096) (Q92753 whole entry, looked up, the tested form may be a part): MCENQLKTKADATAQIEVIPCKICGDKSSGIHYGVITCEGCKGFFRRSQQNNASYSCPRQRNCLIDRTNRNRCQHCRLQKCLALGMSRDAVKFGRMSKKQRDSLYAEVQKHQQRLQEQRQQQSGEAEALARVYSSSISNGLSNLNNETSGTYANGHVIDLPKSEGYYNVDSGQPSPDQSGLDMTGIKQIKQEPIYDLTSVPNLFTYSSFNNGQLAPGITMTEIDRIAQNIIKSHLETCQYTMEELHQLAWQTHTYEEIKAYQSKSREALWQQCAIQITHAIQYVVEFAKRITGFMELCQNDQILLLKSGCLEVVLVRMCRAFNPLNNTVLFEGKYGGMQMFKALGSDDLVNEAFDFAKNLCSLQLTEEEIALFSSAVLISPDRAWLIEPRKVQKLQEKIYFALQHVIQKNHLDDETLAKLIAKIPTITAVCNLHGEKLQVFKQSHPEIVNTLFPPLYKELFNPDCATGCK

As to `O=[N+]([O-])O`, in experiment [1], the AC50 was 0.433 µM (active). The result in experiment [1], in experiment [2], in experiment [3], in [4], in [5] and in experiment [6] was inactive. The compound was called inactive in experiment [7], in [8], in experiment [9] and in [10].

Turning to `CC(C)COP(=O)(OCC(C)C)OCC(C)C`, the compound was classed as inactive in [11], in experiment [12], in experiment [1], in experiment [2], in [3] and in experiment [13]. Besides, the outcome in experiment [4], in [5], in [6], in experiment [14], in experiment [7] and in experiment [8] was inactive.

As to `BrCBr`, the compound was called inactive in [15], in experiment [12], in [16], in experiment [7], in experiment [8] and in experiment [9].

As to `c1ccc(Nc2ccc3ccccc3c2)cc1`, the AC50 was 8.6 µM (active) in experiment [15]; 30.6 µM (active) in experiment [2]; 7.59 µM (active) in [18]; 33 µM (active) in experiment [3]; 31.3 µM (active) in [4]; 73.9 µM (active) and 83 µM (active) in experiment [8]. The AC50 in experiment [10] was 87.1 µM (active). Besides, the compound was called inactive in experiment [11], in experiment [17], in [12], in experiment [1], in experiment [16] and in [19]. In addition, the outcome in experiment [5], in experiment [6] and in experiment [9] was inactive.

Turning to `SCc1ccco1`, the compound was called inactive in [15], in experiment [11], in experiment [17], in experiment [16], in experiment [13] and in experiment [10].

Take `CC1CCC(=O)O1` (configuration not stated): the compound was classed as inactive in [12], in [18], in experiment [20] and in experiment [14]. The AC50 in experiment [10] is 50 µM (active).

Regarding `CCCCCCCCCCCC#N`, the AC50 in experiment [11] is 165 µM (active); in [1], 27.5 µM (active); in experiment [18], 19.5 µM (active); in experiment [4], 20.6 µM (active). Besides, the compound was called inactive in [17], in experiment [12], in experiment [16], in experiment [2], in [20] and in [19]. The result in experiment [3], in experiment [5], in [6], in experiment [9] and in experiment [10] was inactive.

In the case of `N#CCCCCC#N`, the outcome in [11], in experiment [12], in experiment [1], in experiment [2], in experiment [19] and in experiment [3] was inactive. The result in experiment [4], in experiment [5], in experiment [6], in experiment [8] and in [9] was inactive.
